Assay outcomes as filed in PubChem BioAssay.
Rows were chosen to be rich in hits. Some 4.8% of all compounds tested hit in one or more screens of this group.
hcDAF12 agonist – H. contortus DAF-12 nuclear receptor activators, primary screen, cell-based, luminescence, HEK293, lit1-tk-luc reporter | 370,000 compounds, 1.4% hits | HEK293 hcDAF-12 lit1-tk-luc reporter; 0% DMSO, 100% Δ7-dafachronic acid | activation, % at 6.8 µM | AID 652067, 2013;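 active means activation above the mean of all tested compounds plus 3 SD, cut at about 5.5% in these data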;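 further: 100% = response to 3 µM Δ7-dafachronic acid high control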
ssDAF-12 act – S. stercoralis DAF-12 nuclear receptor activators, primary screen, cell-based, luminescence, HEK293, GRIP1 co-expression, lit1-tk-luc; Nuclear hormone receptor DAF-12 (Strongyloides stercoralis); HEK293 ssDAF-12/GRIP1 lit1-tk-luc reporter; % of 3 µM dafachronic acid response; activation, % at 6.8 µM; 370,000 compounds, 1% hits; AID 652126, 2013;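 active means activation above the mean over all tested compounds plus 3 SD, cut at about 0.9% in these data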;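 further: 0% = DMSO-only wells and 100% = 3 µM delta7-dafachronic acid wells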
DAX1 inh-1 – DAX1 (NR0B1) inhibitors on StAR promoter, primary screen, cell-based, luminescence, SF-1 (NR5A1), full-length DAX-1. 370,000 compounds, 1.1% hits. AID 652010, 2013. inhibition, % at 6.8 µM. HEK293T StAR-luciferase reporter, SF-1/DAX-1 repression relief;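 active means inhibition above the mean over all tested compounds plus 3 SD, cut at about 3.6% in these data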;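 further: 0% = DAX-1 cells with DMSO and 100% = cells lacking DAX-1 with DMSO; higher inhibition means more luminescence from relief of DAX-1 repression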
hgDAF-12 ag – H. glycines DAF-12 receptor agonists, primary screen, cell-based, luminescence, HEK293, GAL4 fusion, UAS-luciferase; HEK293 GAL4-hgDAF12 UAS-luciferase reporter, agonist luminescence; normalized to butyrate control; activation, % at 6.8 µM; 370,000 compounds, 1.8% hits;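 active means activation above a cutoff set at the mean of all screened compounds plus 3 SD, cut at about 10% in these data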;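 further: 0% = DMSO wells and 100% = sodium butyrate wells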
SMARCA2 act – SMARCA2 (BRM) function activators, primary screen, cell-based, luminescence, high throughput | MG213 cells, MMTV-luciferase reporter, dexamethasone, overnight | activation, % at 9.1 µM | 370,000 compounds, 1% hits | AID 652017, 2013; in the data active means activation above about 7.8%;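 further: 0% = vehicle wells and 100% = reference activator wells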
DAX1 inh-2 – DAX1 (NR0B1) inhibitors, primary screen, cell-based, HEK293, Gal4-DAX1, luciferase luminescence. Nuclear receptor subfamily 0 group B member 1 (Homo sapiens), P51843. HEK293 Gal4-DAX1 luciferase reporter. inhibition, % at 6.75 µM. 340,000 compounds, 0.99% hits;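 active means inhibition above the mean over all tested compounds plus 3 SD, cut at about 4.2% in these data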;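 further: 0% = DAX1-transfected cells with DMSO and 100% = empty-vector control cells with DMSO; inhibition shows as a rise in luminescence from relieved DAX1 repression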
Target sequence (P51843 207-470 limits assumed): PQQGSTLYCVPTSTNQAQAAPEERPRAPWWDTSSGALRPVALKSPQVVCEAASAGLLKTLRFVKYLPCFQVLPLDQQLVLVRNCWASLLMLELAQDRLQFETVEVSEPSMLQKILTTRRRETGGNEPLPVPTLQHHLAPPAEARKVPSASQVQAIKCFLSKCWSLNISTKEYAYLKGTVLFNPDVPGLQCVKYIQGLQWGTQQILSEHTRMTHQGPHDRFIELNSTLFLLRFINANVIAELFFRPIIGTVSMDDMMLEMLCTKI
SMARCA2 conf – SMARCA2 (BRM) function activators, confirmation, cell-based, luminescence, triplicate; shares compounds with SMARCA2 act; MG213 cells, MMTV-luciferase with dexamethasone, overnight; MG213 cells expressing E1A, Rb sequestered; DMSO wells 0%, reference activator 100%; activation, % at 9.1 µM; 3,500 compounds, 30% hits;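 active means activation above its plate's cutoff, the mean activation of tested wells plus 3 SD, cut at about 7.9% in these data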
VP16 Luc act – GAL4-VP16 luciferase reporter activation, counter-screen for SMARCA2 (BRM) activator project, cell-based, pG5luc, luminescence, high throughput; shares compounds with SMARCA2 act; HEK293 GAL4-VP16 pG5luc reporter; scaled: DMSO wells 0%, SAHA wells 100%; activation, % at 9.1 µM; 3,500 compounds, 41% hits; AID 686939, 2013;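 active means activation above the solvent-only control well mean plus 3 SD, averaged across control plates, cut at about 5.2% in these data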
LXRb hcDAF ctr – LXR agonists, Gal4 luciferase reporter, confirmation, counter-screen for hcDAF-12 agonist project, cell-based, luminescence, HEK293, H. contortus campaign | shares compounds with hcDAF12 agonist | HEK293 Gal4-LXR tk-luc reporter, 24 h; normalized: DMSO 0%, positive control 100% | activation, % at 6.8 µM | 3,400 tested, under 10 active | AID 743027, 2013;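 active means mean percent activation of the reporter above a cutoff set as the average over tested compounds plus their standard deviation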
hcDAF12 conf – H. contortus DAF-12 receptor agonists, confirmation, cell-based, luminescence, HEK293, lit1-tk-luc, triplicate. shares compounds with hcDAF12 agonist. HEK293 hcDAF-12 lit1-tk-luc reporter; % of Δ7-dafachronic acid response. activation, % at 6.8 µM. 3,400 compounds, 61% hits;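 active means mean activation across triplicate tests above the threshold derived from the earlier primary screen, cut at about 5.5% in these data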;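 further: 0% = DMSO only wells and 100% = 3 µM Δ7-dafachronic acid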
hgDAF12 conf – H. glycines DAF-12 receptor agonists, confirmation, cell-based, luminescence, HEK293, GAL4-LBD fusion; shares compounds with hgDAF-12 ag; HEK293 GAL4-hgDAF12 luciferase reporter, agonist mode; percent of butyrate response; activation, % at 6.8 µM; 3,300 compounds, 80% hits; AID 743050, 2013;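 active means mean activation over triplicate wells above the hit cutoff derived from the earlier primary screen, cut at about 11% in these data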;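 further: 0% = DMSO low control and 100% = 2 mM sodium butyrate high control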
LXR ag 2 – LXR agonists, Gal4 luciferase reporter, confirmation, counter-screen for hgDAF-12 agonist project, cell-based, luminescence, HEK293, H. glycines campaign | 24 h | 3,300 tested, under 10 active | shares compounds with hgDAF-12 ag | activation, % at 6.8 µM;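 active means mean activation of the triplicate above a set limit carried over from the primary screen, none filed active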
The depositor's hits bear a star; / = no result shown.

SMILES | hcDAF12 agonist | ssDAF-12 act | DAX1 inh-1 | hgDAF-12 ag | SMARCA2 act | DAX1 inh-2 | SMARCA2 conf | VP16 Luc act | LXRb hcDAF ctr | hcDAF12 conf | others
CN1CCN(S(=O)(=O)c2ccc(NC(=S)NC(=O)C3CCCCC3)cc2)CC1 | 0 | -1 | -1 | 3 | -2 | 0 | / | / | / | /
Cc1ccc(/C=C/c2nnc(-c3cccs3)o2)cc1 | 3 | 0 | 4.4* | 15* | 11* | 0 | 3 | 9.0* | / | / | hgDAF12 conf=16*;LXR ag 2=1
Cc1nnc(SCc2nc3ccccc3s2)n1N | 9.5* | 1.0* | 4.1* | 8 | 8.5* | 4 | 8.2* | 5 | 1 | 12*
C(=N\Nc1ccccc1)/c1nc2ccccc2s1 | 18* | 3.8* | 3 | 24* | 10* | 4.8* | 6 | 9.0* | 3 | 23*
Cc1cc(C)c(C(=O)CSc2nnc(N)s2)cc1C | 0 | -2 | 1 | 2 | -3 | -1 | / | / | / | /
CCCC1CCC2(CCCN2CCOC(=O)Nc2ccc(Br)cc2)CC1 (configuration not stated) | 2 | -1 | / | 2 | / | / | / | / | / | /
Nc1ccnc(Oc2ccc(F)cc2)c1 | 1 | -1 | 0 | 2 | 18* | 0 | -2 | 4 | / | /
Cc1sc(NC(=O)c2ccc(Br)s2)c(C(N)=O)c1C | 8.8* | 1 | 3 | 19* | 9.1* | 3 | 6 | 9.6* | 1 | 12* | hgDAF12 conf=18*;LXR ag 2=1
CC(C)(C)N(Cc1cn(CC2CCCCC2)nn1)S(=O)(=O)c1ccccc1Br | -4 | -1 | -1 | 2 | -5 | / | / | / | / | /
O=C(Nc1nnc(-c2cccs2)o1)c1cccc(F)c1 | 1 | -1 | -1 | 2 | -2 | 1 | / | / | / | /
c1ccc2oc(-c3ccc4nc[nH]c4c3)nc2c1 | 4 | 0 | 3.8* | 19* | 9.6* | 2 | 10* | 14* | / | / | hgDAF12 conf=18*;LXR ag 2=1
O=C(NCC1COc2ccccc2O1)c1ccc(NC(=O)c2cccc(F)c2)cc1 (configuration not stated) | -3 | -2 | -1 | -8 | -2 | / | / | / | / | /
O=C1CCC[C@H]2C[C@H](NCc3cccs3)CC[C@]23CCCN13 | -1 | -2 | / | -1 | / | / | / | / | / | /
COc1ccc(C(=O)Nc2cc(Cl)c(Br)cc2C(=O)O)cc1 | 0 | 0 | / | -2 | / | / | / | / | / | /
O=C1c2cccc3cccc(c23)C(=O)N1CCN1CCN(CC(O)COCc2ccc(Cl)cc2)CC1 (configuration not stated) | -6 | -3 | -1 | -7 | 8.7* | -2 | 8.5* | 5.4* | / | /
O=C(Nc1ccccc1Cl)c1cc2ccccc2o/c1=N\O | 11* | 2.1* | 2 | 13* | 11* | 4.7* | 15* | 16* | 1 | 13*
N#Cc1c(/N=C/N2CCOCC2)sc2c1CCCCC2 | 5 | 0 | 3 | 10 | 18* | 1 | 7 | 12* | / | /
CCCN1C(=O)c2[nH]nc(-c3ccccc3)c2C1c1ccc(Br)cc1 (configuration not stated) | -1 | -1 | -1 | -1 | -3 | / | / | / | / | /
CC(C)C(=O)N1CCC(Oc2cccnc2)CC1 | 0 | -1 | 0 | -3 | 0 | / | / | / | / | /
O=C(NN=C1C2CC3CC1CC(Cl)(C3)C2)c1ccccn1 | 6.2* | 0 | 3 | 14* | 9.1* | 1 | 7 | 2 | / | / | hgDAF12 conf=5;LXR ag 2=0
COc1ccc(N=c2oc3ccc(OC)cc3cc2-c2nc3ccccc3[nH]2)cc1 | 6.7* | 2.5* | 2 | 15* | 14* | 2 | 3 | 9.9* | 0 | 5 | hgDAF12 conf=10*;LXR ag 2=0
CC(C)(C)c1ccc(OCc2ccc(C(=O)N3CCOCC3)o2)cc1 | 0 | -1 | 0 | -3 | 3 | -1 | / | / | / | /
Nc1ccccc1C#Cc1ccc2[nH]ccc2c1 | 3 | 0 | 1 | 14* | 10* | 7.2* | 12* | 11* | / | / | hgDAF12 conf=12*;LXR ag 2=0
CC1(C(=O)OCC(=O)Nc2ccc3ccccc3c2)CC1(Cl)Cl (configuration not stated) | 1 | -2 | 0 | 6 | 8.5* | 0 | 6 | 6.3* | / | /
C[C@H]1NS(=O)(=O)c2cccc(Cl)c2O[C@@H]1c1ccccc1 | 2 | -1 | -1 | 1 | -2 | / | / | / | / | /
Cc1ccc(OCc2nnc(SCC(=O)Nc3ccccc3-c3ccccc3)n2Cc2ccco2)cc1 | -3 | -1 | -2 | 2 | -3 | / | / | / | / | /
